Anthrax LF inh2 = blocks Bacillus anthracis lethal factor protease; P15917; multiplex microsphere protease cleavage assay, LF; inhibition, % at 10 µM; actives 0.12% (n = 360,000); AID 588501
Target sequence (P15917 whole entry, looked up): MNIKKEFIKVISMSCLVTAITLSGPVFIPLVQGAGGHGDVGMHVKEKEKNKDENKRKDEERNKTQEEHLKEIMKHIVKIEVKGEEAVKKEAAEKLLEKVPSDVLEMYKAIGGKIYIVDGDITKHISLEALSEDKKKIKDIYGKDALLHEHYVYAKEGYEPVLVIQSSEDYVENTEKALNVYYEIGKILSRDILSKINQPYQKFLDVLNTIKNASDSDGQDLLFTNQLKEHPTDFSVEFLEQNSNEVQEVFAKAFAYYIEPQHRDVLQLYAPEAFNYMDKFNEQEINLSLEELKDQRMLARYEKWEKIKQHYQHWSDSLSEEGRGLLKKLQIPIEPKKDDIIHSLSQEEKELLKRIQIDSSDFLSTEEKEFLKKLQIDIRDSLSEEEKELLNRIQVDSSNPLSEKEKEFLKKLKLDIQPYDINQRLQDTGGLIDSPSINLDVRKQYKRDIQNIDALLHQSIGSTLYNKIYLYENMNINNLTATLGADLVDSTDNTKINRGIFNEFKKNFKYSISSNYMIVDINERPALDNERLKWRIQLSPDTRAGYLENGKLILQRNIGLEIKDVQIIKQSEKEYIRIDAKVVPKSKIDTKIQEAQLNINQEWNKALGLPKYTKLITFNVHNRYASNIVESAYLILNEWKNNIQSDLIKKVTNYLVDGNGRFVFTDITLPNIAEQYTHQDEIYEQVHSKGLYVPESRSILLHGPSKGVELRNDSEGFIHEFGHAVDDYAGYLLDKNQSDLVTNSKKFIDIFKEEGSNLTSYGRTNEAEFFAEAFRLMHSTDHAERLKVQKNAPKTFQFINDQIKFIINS
Autofluor counter = flagged as autofluorescent in microsphere protease counterscreen. compound autofluorescence counterscreen, microsphere flow cytometry; hits give high values. fluorescence intensity (test concentration not listed). actives 3.1% (n = 360,000); in the data active = fluorescence intensity above about 16000; inconclusive = no clear call, values can overlap the other calls
BoNT F protease = blocks Botulinum neurotoxin F light chain protease; Multiplex microsphere protease cleavage assay, flow cytometry; inhibition, % at 10 µM; actives 0.22% (n = 360,000); in the data active = inhibition above about 35%, passing the limit was not always enough; inconclusive = no clear call, values can overlap the other calls
SARS 3CLpro inh = SARS-CoV 3CLpro protease inhibition; P0C6X7; recombinant SARS-CoV 3CLpro, quenched FRET peptide cleavage; inhibition, % at 6 µM; actives 0.14% (n = 290,000); AID 1706; in the data active = inhibition above about 12%
BoNT-A LC inh2 = BoNT A light chain protease inhibition; inhibition, % at 10 µM; AID 588499; actives 0.17% (n = 360,000); multiplex microsphere protease substrate cleavage, flow cytometry
CCHF vOTU inh = CCHFV vOTU protease inhibition; actives 0.55% (n = 370,000); inhibition, % at 11.5 µM; AID 651958; Pep-AMC fluorescence; in the data active = inhibition above about 30%
Of the large screens only hits and unclear results are named; the others gave an inactive call. Shown are actives, neighbours in structure and some others; about 3.9% of the full set was active somewhere. Rule as the data show it, unless noted: active = inhibition above about 30%; inconclusive = no clear call, values can overlap the other calls; inactive = below that.

O=C(O)CC1(CC(=O)Nc2ccccc2C(=O)c2ccccc2)CCCC1	none
CC(=O)Nc1cc(C(=O)N2CCc3ccccc3C2)ccc1Sc1ccc(C)cc1	none
COC(=O)C1=C(C)N(Cc2ccc(C(F)(F)F)cc2)C(=NCC2CC2)NC1c1ccccc1C(F)(F)F (stereo unspecified)	none (no result: Anthrax LF inh2, Autofluor counter, BoNT F protease, SARS 3CLpro inh, BoNT-A LC inh2)
COc1ccc(CNC(=O)COc2ccc([N+](=O)[O-])cc2)cc1	Autofluor counter 19432
C=CCn1c(SCC(=O)Nc2ccc(F)cc2F)nnc1-c1cnccn1	none
Cc1ccc(-n2c(C)cc(C(=O)COC(=O)c3c(C)noc3C)c2C)cc1	Autofluor counter 23721
O=C(Nc1ccc2c(c1)OCCO2)c1c(F)cccc1F	Autofluor counter 20165, BoNT-A LC inh2 inconclusive (no result: CCHF vOTU inh)
CC1=C2NC(N)=[N+](Cc3ccccc3)CC2n2c(=O)n(-c3ccccc3)c(=O)n2C1 (stereo unspecified)	none (no result: Anthrax LF inh2, Autofluor counter, BoNT F protease, SARS 3CLpro inh, BoNT-A LC inh2)
COc1ccccc1NS(=O)(=O)c1ccc(C(=O)NCC(c2ccccc2OC)N2CCCC2)cc1 (stereo unspecified)	none (no result: SARS 3CLpro inh)
COC(=O)CN(C(=S)Nc1ccc(F)cc1)C1CC(=O)N(c2ccc(OC)cc2)C1=O (stereo unspecified)	Autofluor counter 22916, BoNT-A LC inh2 inconclusive
Cn1c(=O)c2cc(NCc3ccccc3)nnc2n(C)c1=O	CCHF vOTU inh 96.3
O=C1CSC(c2cn(-c3ccccc3)nc2-c2cc3ccccc3o2)N1Cc1ccccc1 (stereo unspecified)	none
COc1ccc(C2CC(c3ccccc3)=NN2S(=O)(=O)c2ccc(C)cc2)c(OC)c1 (stereo unspecified)	Autofluor counter 20530
O=C1/C(=C\c2cc(Cl)c(O)c(Cl)c2)SC(=S)N1Cc1ccccc1	Autofluor counter 17886
Brc1ccc(CSc2nnc(-c3cnccn3)n2Cc2ccco2)cc1	none
O=C1/C(=C\c2ccco2)SC(=S)N1Cc1ccccc1	Anthrax LF inh2 33.7, BoNT-A LC inh2 43.6
CN(C(=O)COC(=O)C1CCN(S(=O)(=O)c2cccs2)CC1)C1CCS(=O)(=O)C1 (stereo unspecified)	Autofluor counter 20892, BoNT-A LC inh2 inconclusive
Nc1nc(SCC(=O)c2ccc(F)cc2)n[nH]1	none
Cc1ccccc1C(=O)NNC(=O)C(=O)Nc1cccc(Cl)c1C	Autofluor counter 20831
O=C(NC(NC(=S)Nc1cccc(C(=O)O)c1)C(Cl)(Cl)Cl)OCc1ccccc1 (stereo unspecified)	none
CN1C(=O)CC(c2ccco2)Sc2ccccc21 (stereo unspecified)	Autofluor counter 21771
CCCc1cc(-c2n[nH]c(=S)n2-c2cccc(C)c2)cs1	none
COC(=O)CN(C(=S)Nc1ccccc1)C1CC(=O)N(c2ccc(OC)cc2)C1=O (stereo unspecified)	none (no result: CCHF vOTU inh)
O=C1CCC(C(=O)OCC(=O)N2N=C3/C(=C\c4ccccc4)CCCC3C2c2ccccc2)N1 (stereo unspecified)	none (no result: SARS 3CLpro inh)
CCc1ccc([C@@H]2C[C@H]3CN(Cc4ccccc4OC)C(=O)[C@]34CCCN24)cc1	Autofluor counter 24775
O=C(CSc1nc2ccccc2[nH]1)N1CCCCC1	Autofluor counter 21788
CCCc1cc(=O)[nH]c(SCc2cccc(C)c2)n1	Autofluor counter 23596, BoNT-A LC inh2 inconclusive
O=C(Nc1ccc(Cl)c([N+](=O)[O-])c1)c1ccc(NCCCN2CCOCC2)c([N+](=O)[O-])c1	Autofluor counter 23261
O=C(CSc1nnnn1-c1ccccc1)Nc1ccc(N2CCOCC2)c(Cl)c1	none
CC(=NCC1CCCO1)c1c(O)n(C)c(=O)n(C)c1=O (stereo unspecified)	Autofluor counter 20914
Cn1ncc(Br)c1C(=O)NC1C2CC3CC(C2)CC1C3 (stereo unspecified)	none
CCN(CC)c1ccc(C=Nc2ccc(C)cc2)c(O)c1	none
COc1ccc(Nc2nnc(SCc3cc([N+](=O)[O-])cc4c3OCOC4)s2)cc1	Autofluor counter 23675
Cc1noc(C)c1C(=O)N1CCC(Cc2ccccc2)CC1	Autofluor counter 22708, BoNT-A LC inh2 inconclusive
Cc1ccc(C(=O)n2cc(CCN3CCS(=O)(=O)CC3)c3ccccc32)cc1	Autofluor counter 16475
CCCCNC(=O)COC(=O)c1cc(F)c(F)cc1Cl	Autofluor counter 23808
CCOc1ccc(C2C(C#N)=C(N)Oc3cc(C)n(CCN(C)C)c(=O)c32)cc1OCC (stereo unspecified)	Autofluor counter 16485
CCSCCNC(=O)c1cc(-n2cnnc2)ccc1Cl	Autofluor counter 21120, BoNT-A LC inh2 inconclusive
CC1=NN(C(=O)c2ccccc2Cl)C(O)(c2cccnc2)C1 (stereo unspecified)	none
CCNc1nc(NC(C)C)nc(OCCNS(=O)(=O)c2cc(C)ccc2C)n1	none
CCn1c(Cc2ccccc2)nnc1SCC(=O)Nc1nc(C)c(C)s1	Autofluor counter 21539
CCn1c(O)c(/C=N/N=C2CCCCC2)c2cc(C3=NNC(=O)CC3)ccc21	none
COC1=C[C@H](C(=O)NCc2ccccc2)[C@H](C)[C@@H](c2ccccc2)CC1=O	none (no result: Anthrax LF inh2, Autofluor counter, BoNT F protease, SARS 3CLpro inh, BoNT-A LC inh2)
CCOc1ccc(NC(=O)Cn2sc3nc(C)cc(C)c3c2=O)cc1	Autofluor counter inconclusive (no result: CCHF vOTU inh)
COC(=O)c1cn(C(=O)c2ccc(C)cc2)c2ccccc12	none
CN(C)CCOC(C1CCCCC1)C1CCCCC1	Autofluor counter 24587
O=C(Nc1nnc(COc2ccccc2)s1)C1CCN(S(=O)(=O)c2ccc(Cl)cc2)CC1	Autofluor counter 23493
CC(=O)NC(Cc1ccccc1)C(=O)NC1CCN(C(=O)c2ccc([N+](=O)[O-])cc2)CC1 (stereo unspecified)	none
Cc1cccc(CN(CC(=O)N/N=C/c2ccco2)S(=O)(=O)c2ccc(Cl)cc2)c1	none
CC1(C)C(C=C(Cl)Cl)C1C(=O)N1CCN(c2ccccc2)CC1 (stereo unspecified)	Autofluor counter 22705
CCc1cc(C(=O)Cc2ccc(F)cc2)c(O)cc1O	none
O=C(NCc1ccc(F)cc1)C(c1cccs1)N(C(=O)c1csnn1)C1CC1 (stereo unspecified)	Autofluor counter 16343, BoNT-A LC inh2 inconclusive
Cc1cc(C(=O)N2CCN(C/C=C/c3ccccc3)CC2)no1	Autofluor counter 19463
CN(CCC#N)C(=O)COc1ccc(Br)cc1Cl	none
Cc1noc(C)c1C(=O)Nc1nc(-c2cc(F)ccc2F)cs1	none (no result: SARS 3CLpro inh)
COc1ccc(/C=C2/SC(=S)N(Cc3ccccc3)C2=O)cc1O	none
Cc1cnn(-c2ccccc2)c1NC(=O)COCc1ccccc1	none (no result: Anthrax LF inh2, Autofluor counter, BoNT F protease, SARS 3CLpro inh, BoNT-A LC inh2)
